Measured values reported in PubChem BioAssay AID2205 (University of Pittsburgh Molecular Library Screening Center, 2009).
Hit rate of the full screen: of about 200,000 compounds, about 1,600 (0.8%) were called active.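 The calls were made as follows: active = plate Z-score above 3 for both tubulin-high and condensed-nucleus cell shares, with cell loss under 80%, at 10 µM; inactive = the rest, inconclusive results apart.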 This excerpt belongs to a sample that is enriched for actives.

Test: tubulin staining increase by stabilizing compounds – imaging, high-content imaging, primary screen (AID 2205);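 as to % tubulin-high responders: anti alpha tubulin signal scored within the nucleus-defined area of each cell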;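 as to toxicity: 0% = mean cell density of plate MIN control wells and 100% = no cells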
Conditions: HeLa tubulin immunostaining HCS, 24 h, at 10 µM; % Hoechst-high responders: measured here: nuclear condensation Hoechst responders, stronger effect = higher value, share of cells brighter than vehicle mean+2SD; % tubulin-high responders: stronger effect = higher value, share of cells brighter than vehicle mean+2SD; toxicity: measured here: cytotoxicity by cell density

Compound | % Hoechst-high responders [%] | % tubulin-high responders | toxicity [%]
Cc1ccccc1-c1nc(C#N)c(NCc2ccco2)o1 | 2.06 | 1.4% (inactive) | 7.65
COC(=O)N/N=C/c1cn(CCCOc2ccc(C)cc2)c2ccccc12 | 1.65 | 1.39% (inactive) | 0.806
Cc1ccc(-n2c(SCC(=O)N3c4ccccc4Sc4ccccc43)nnc2-c2ccncc2)cc1 | 1.48 | 4.83% (inactive) | 6.63
Cc1ccc(C(=O)OCC(=O)NCc2ccc3c(c2)OCO3)s1 | 1.59 | 1.75% (inactive) | 6.77
Cc1ccc(-c2csc(SCC(=O)Nc3cc(C)on3)n2)cc1 | 0.903 | 2.28% (inactive) | 2.29
Nc1c(C(=O)O)cnn1-c1ccccc1 | 1.87 | 1.93% (inactive) | 3.6
COc1cccc(NC(=O)c2ccc(S(=O)(=O)N(C)C)cc2)c1 | 1.38 | 3.01% (inactive) | 1.8
CC(=O)Nc1ccc(Nc2c3ccccc3nc3ccccc23)cc1 | 8.03 | 12.5% (inactive) | 40.3
CCOC(=O)c1nc(-c2ccc3c(c2)OCO3)[nH]c1C | 10.2 | 26.6% (active) | 43
COc1ccccc1CNC(=O)c1cc(=O)c2ccccc2o1 | 2.39 | 1.71% (inactive) | 11.9
NS(=O)(=O)c1ccc(CCNC(=O)CCCn2c(SCC(=O)N3CCCC3)nc3ccsc3c2=O)cc1 | 2.7 | 1.43% (inactive) | 6.34
Cc1cccc(NC(=O)c2sc(-c3ccccc3)nc2-c2ccc([N+](=O)[O-])cc2)c1 | 5.34 | 2.13% (inactive) | 9.44
COc1cc2c(cc1OC)CN(C(=O)c1cc(=O)c3ccccc3o1)CC2 | 50.5 | 42.7% (active) | 31.7
Cc1cc(C)cc(C(=O)NCC(=O)OCC(=O)N2CCCCC2)c1 | 1.86 | 1.01% (inactive) | 6.66
CCOC(=O)c1sc2nc(CSc3ccccc3)[nH]c(=O)c2c1C | 28.5 | 17.6% (active) | 32.2
C=CCSC1=C(C#N)C(c2cc(Br)c(O)c(OC)c2)CC(=O)N1 (stereo unspecified) | 5.45 | 1.66% (inactive) | 9.07
COc1ccccc1NC(=O)C1=C(C)Nc2nc3ccccc3n2C1c1cccs1 (stereo unspecified) | 37.9 | 14.5% (active) | 54.8
COCC(C)n1c(C)cc(C(=O)COc2ccc(C)nc2[N+](=O)[O-])c1C (stereo unspecified) | 1.67 | 1.5% (inactive) | 6.06
Cn1c2ccccc2c(=O)c2c(=O)n(Cc3ccco3)c(COc3ccccc3)nc21 | 17 | 15.2% (active) | 19.6
Cn1cccc1/C=N/NC(=O)c1ccc(OC(F)(F)C(F)F)cc1 | 2.53 | 6.72% (inactive) | 7.37
CCC(=O)Nc1cccc(NC(=O)c2cccnc2)c1 | 1.83 | 4.1% (inactive) | 8.32
Cc1cc(C(=O)OCC(=O)NCc2ccco2)c(C)n1-c1ccccc1 | 31.8 | 24.1% (active) | 57.4
CCCOC(=O)c1[nH]c2c(c1C)C(=O)CC(c1cc(OC)c(OC)c(OC)c1)C2 (stereo unspecified) | 1.51 | 5.08% (inactive) | 9.25
CS(=O)(=O)Nc1ccc(C2=NN(S(C)(=O)=O)C(c3cccs3)C2)cc1 (stereo unspecified) | 1.8 | 1.74% (inactive) | 6.29
CCc1ccc2c(c1)C(c1ccc([N+](=O)[O-])cc1)=NNC(c1ccccc1)=N2 | 3.31 | 2.17% (inactive) | 4.07
O=C(NNC(=S)NC(=O)c1cn(-c2ccccc2)nc1-c1ccccc1)c1ccncc1 | 2.91 | 5.93% (inactive) | 6.44

Compound | % Hoechst-high responders [%] | % tubulin-high responders | toxicity [%]
CCCCCCCCCCOC(=O)C[N+](C)(C)CC1CCCCC1O (stereo unspecified) | 2.44 | 1.85% (inactive) | 7.67
COc1cc2c(cc1O)[C@H](Cc1ccc(Oc3cc(C[C@@H]4NCCc5cc(OC)c(O)cc54)ccc3O)cc1)NCC2 | 2.73 | 2.04% (inactive) | 13.6
COC(=O)C1=C(Nc2ccc(C)cc2)C=C(C)C(C(=O)OC)C1c1ccc(F)cc1 (stereo unspecified) | 21.1 | 34.1% (active) | 39.5
Cc1c(CN2CCC(CO)(CCOc3ccccc3)CC2)[nH]c2ccc(Cl)cc12 | 7.79 | 27.6% (active) | 29.9
COc1ccccc1C(=O)n1nc(-c2ccccc2)nc1N | 2.45 | 1.99% (inactive) | 31.9
COc1ccccc1NC1=NC2(CCCC2)N=C(N)N1 | 1.77 | 2.5% (inactive) | 14.7
CCN(CC)S(=O)(=O)c1ccc(N(C)CCc2ccc(OC)c(OC)c2)nc1 | 1.73 | 5.42% (inactive) | 7.66
CCO[C@H]1OC(C(=O)Nc2ccccc2)=C[C@@H](C2CC2)[C@@H]1CCCO | 1.42 | 1.2% (inactive) | 3.73
COc1ccc(OC)c(/C=C/C(=O)OCC(=O)Nc2ccc3c(c2)OCCO3)c1 | 20.4 | 17.6% (active) | 25.4
O=C(CSc1ccc2nnc(-c3ccccc3)n2n1)N1CCCc2ccccc21 | 4.1 | 2.62% (inactive) | 12.3
Cc1cccc(OCCCC(=O)Nc2ccc(S(=O)(=O)N3CCCC3)cc2)c1 | 2.42 | 3.34% (inactive) | 1.31
CCOc1ccc(NC(=O)CCC(=O)N/N=C/c2ccc([N+](=O)[O-])s2)cc1 | 1.9 | 4.38% (inactive) | 12.5
COc1ccc(Nc2oc(-c3ccccc3Cl)nc2C#N)cc1 | 19.8 | 22.5% (active) | 63.9
CCN(CC)c1ccc(S(=O)(=O)N2CCOCC2)cc1NC(=O)CSc1cccc[n+]1[O-] | 1.88 | 2.6% (inactive) | 2.07
Cn1cnnc1SCC(=O)Nc1ccc(N2CCOCC2)cc1 | 3.45 | 1.73% (inactive) | 7.15
Cc1ccc(C2CC(=O)NC(SCC(=O)OCc3ccccc3)=C2C#N)o1 (stereo unspecified) | 13 | 33.6% (active) | 51.7
COc1ccc(-c2[nH]ncc2CN(C)Cc2c(C)n[nH]c2C)c(OC)c1 | 1.45 | 3.81% (inactive) | 16.7
COc1ccc(N2CCN(C(=O)C3CCN(S(=O)(=O)c4ccc(C)cc4)CC3)CC2)cc1 | 2.46 | 4.98% (inactive) | 9.28
COc1ccc(C2=NOC(C(=O)NCc3ccco3)C2)cc1OC (stereo unspecified) | 22.4 | 39.6% (active) | 66.2
O=C(c1snnc1-c1ccccc1)N1CCOCC1 | 2.21 | 5.38% (inactive) | 8.24
Cc1c(/C=N/N2C(=O)C3C4C=CC(C4)C3C2=O)c2ccccc2n1C (stereo unspecified) | 1.92 | 5.53% (inactive) | 6.18
O=C(c1cn(-c2ccccc2)nc1-c1cc2ccccc2oc1=O)N1CCOCC1 | 1.17 | 1.1% (inactive) | 0.611
CCOc1ccc2c(c1)C(c1ccc(C)cc1)=NNC(c1ccc(C)cc1)=N2 | 14.4 | 37.8% (active) | 35.7
CCOC(=O)C1=C(C)Nc2nc3ccccc3n2C1c1cccs1 (stereo unspecified) | 2.61 | 1.67% (inactive) | 7.26
CSc1ncccc1C(=O)N1CCCC(CCC(=O)NCc2ccccc2F)C1 (stereo unspecified) | 1.74 | 2.45% (inactive) | 3.21
COc1ccc(/C=C/C(=O)OCC(=O)Nc2cccc(Oc3ccccc3)c2)c(OC)c1 | 4.35 | 1.52% (inactive) | 2.38

Compound | % Hoechst-high responders [%] | % tubulin-high responders | toxicity [%]
CCOc1cccc(/C=N/N2C(=O)CSC2=S)c1O | 1.52 | 5.1% (inactive) | 14.4
CCC(C)NC(=O)/C=C/c1ccc(S(=O)(=O)NCc2ccco2)cc1 (stereo unspecified) | 1.97 | 1.46% (inactive) | 3.99
CCOc1cccc(/C=C/c2ccc3ccccc3n2)c1OC(C)=O | 3.95 | 5.51% (inactive) | 3.2
Cc1csc(NC(=O)Nc2ccccc2[N+](=O)[O-])n1 | 2.72 | 1.89% (inactive) | 4.62
CCCn1c(SCC(=O)Nc2ccc(C)c(S(=O)(=O)N3CCOCC3)c2)n[nH]c1=O | 2.38 | 5.82% (inactive) | 5.63
CCOC(=O)Cc1ncccc1C(=O)Nc1ccc(OC)cc1 | 2.23 | 3.2% (inactive) | 5.66
CCC(C)(C(=O)Nc1ccccc1C)N(C(=O)CNC(C)=O)c1ccc(C)cc1 (stereo unspecified) | 3.25 | 4.21% (inactive) | 4.1
CC1CCN(c2ccc([N+](=O)[O-])cc2C(N)=O)CC1 | 1.09 | 5.37% (inactive) | 13
O=[N+]([O-])c1ccc(C=Nc2ccc(Cl)cc2Cl)s1 | 9.57 | 11.5% (active) | 16
Cc1oc2cc([N+](=O)[O-])c(O)c([N+](=O)[O-])c2c1C(=O)c1ccc(Br)cc1 | 1.62 | 3.42% (inactive) | 6.71
O=C1CC(N2CCN(c3ccc(F)cc3)CC2)C(=O)N1c1ccccc1 (stereo unspecified) | 1.93 | 2.61% (inactive) | 4.03
Cc1ccc(S(=O)(=O)C2(S(=O)(=O)c3ccc(C)cc3)CCCC2)cc1 | 39.1 | 36.4% (active) | 67.7
O=C(NNC(=S)NCc1ccco1)C(c1ccccc1)c1ccccc1 | 2.12 | 1.06% (inactive) | 3.3
CCc1nnc(NS(=O)(=O)c2ccc(N=Cc3c(C)[nH]n(-c4ccc(C)cc4)c3=O)cc2)s1 | 2.28 | 1.91% (inactive) | 6.1
O=C(COC(=O)c1cc(=O)[nH]c2ccccc12)Nc1nc(-c2cccc(Br)c2)cs1 | 3.67 | 2.11% (inactive) | 8.74
O=C(Nc1ccn(Cc2ccccc2)n1)c1cccc(F)c1 | 3.02 | 4.62% (inactive) | 3.61
COc1ccc(-c2cc(C(=O)NCc3ccco3)no2)cc1OC | 1.41 | 1.62% (inactive) | 8.27
COc1ccc(C(=O)Nc2ccc(F)cc2F)cc1 | 1.66 | 1.84% (inactive) | 2.01
Cc1cccc(CSc2nnc(NC(=O)CSc3nnc(C)s3)s2)c1 | 1.18 | 2.97% (inactive) | 12.2
Cc1cc(C)c2c3c(sc2n1)C(c1ccccc1)C(C#N)=C(N)O3 (stereo unspecified) | 7.37 | 12.3% (inactive) | 9.16
c1ccc(CN=C2Nc3ccccc3CS2)nc1 | 1.84 | 4.7% (inactive) | 4.5
COC(=O)c1ccccc1NS(=O)(=O)c1ccc2[nH]c(=O)[nH]c2c1 | 5.36 | 4.9% (inactive) | 0.144
Cc1ccc(S(=O)(=O)N(C)C)cc1NC(=O)c1ccccc1Br | 2.26 | 1.77% (inactive) | 6.59
Cc1ccc(C2=Nc3c(ccc4ccccc34)C(c3ccncc3)=NN2)cc1 | 2.17 | 4.68% (inactive) | 5.9
COc1ccc(-n2cc(CN(C)Cc3n[nH]c(=O)[nH]3)c(-c3cccc(F)c3)n2)cc1 | 0.946 | 1.61% (inactive) | 7.39
